Screens (PubChem BioAssay)
Most compounds without a hit are left out; they make up all but 13% or so of the library.
CHX counter = Cycloheximide Counterscreen for Small Molecule Inhibitors of Shiga Toxin | cell reporter, cycloheximide protein synthesis inhibition counterscreen | max response, % | 300,000 tested, 12% active; in the data active means max response mostly above about 13%, no sharp cut-off; inactive means mostly below about 14%; further: read at 38.3 µM for the half of the compounds with a filed dose; 0% is about no effect
Lassa entry inh = qHTS for Inhibitors of binding or entry into cells for Lassa Virus; 300,000 tested, 1.2% active; Potency, µM (highest dose often 37.9 µM), without a hit: at the top dose activity change, negative = inhibition, most hits filed as inhibitors; Lassa virus pseudotype entry inhibition, cell reporter; calls by dose curve; tested in HEK293 cells; further: potency means the concentration at half of the fitted maximal effect; on the % scale 0 is the no-effect control and ±100 the full control effect; nearly all actives have a fitted effect of over 50% in size
HCV inh = qHTS Assay for Inhibitors of Hepatitis C Virus (HCV); Huh7.5.1 HCVcc-Cre infection, luciferase reporter, 44 h; Potency, µM (series often up to 41.8 µM), for inactives: at the highest dose activity change, negative = inhibition, actives largely listed as inhibitors; 340,000 tested, 3.4% active; AID 651820, 2012; active means well fitted inhibition curve with a large enough effect; inconclusive means small, poorly fitted or top-dose-only effect, or another doubt; inactive means no such curve, though single readings can be large or run the other way; further: potency means the concentration at half of the fitted maximal effect; on the % scale 0 is the no-effect control and ±100 the full control effect
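Antiviral activity was scored by luciferase reporter output from cells infected with HCVcc-Cre (~0.5 moi) in presence of compound, 44 h infection period, cells seeded 1,000/well 4 h prior.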
Shiga inhibitor = A qHTS for Small Molecule Inhibitors of Shiga Toxin; Vero cells, Shiga toxin protein synthesis inhibition reporter; inhibition, % at 38.7 µM; 290,000 tested, 9.2% active; AID 2315, 2010; in the data active means inhibition mostly above about 28%, no sharp cut-off; inactive means mostly below about 43%; further: 0% is about no effect
FMDV inh = High Throughput Screening for Foot and Mouth Disease Virus Antivirals | Potency, µM (top dose mostly 57.9 µM), without a hit: top-dose activity change, negative = inhibition, most hits filed as inhibitors | 410,000 tested, 1.2% active | FMDV antiviral cell-based qHTS; calls by dose curve; tested in HEK293T cells; further: read-out not given here; potency means the concentration at half of the fitted maximal effect; on the % scale 0 is the no-effect control and ±100 the full control effect; nearly all actives have a fitted effect of over 45% in size
Marburg entry inh = qHTS for inhibitors of binding or entry into cells for Marburg Virus; 300,000 tested, 1.8% active; AID 540276, 2011; Potency, µM (highest dose often 37.8 µM), inactives show at the highest dose activity change, negative = inhibition, actives largely listed as inhibitors; Marburg virus pseudotyped entry inhibition, cell reporter; calls by dose curve; tested in HEK293 cells; further: potency means the concentration at half of the fitted maximal effect; on the % scale 0 is the no-effect control and ±100 the full control effect
* hit, by the source's call; u = inconclusive; x = not tested or not shown; [ ] = remark or other dose.

SMILES	CHX counter	Lassa entry inh	HCV inh	Shiga inhibitor	FMDV inh	Marburg entry inh
Cc1csc(SCC(=O)N2CCOc3ccc(C(O)C4CCCCC4)cc3C2)n1 (configuration not stated)	x	x	x	x	-4%	x
CC(=O)Oc1cccc(C(=O)Nc2ccc3c(c2)C(=O)N(CC2CCCO2)C3=O)c1 (configuration not stated)	7	8%	-14%	-4	10%	10%
CCOc1ccc(C(=O)NCc2ccccn2)cc1	11	-2%	23%	7	63%	-3%
COc1cccc2cc(C(C)N(CCCN3CCOCC3)C(=S)Nc3cccc(C)c3)oc12 (configuration not stated)	1	u	2%	-10	-16%	10µM*
Cc1ccc(Sc2ccccc2CN(C)C)c(N)c1	25*	x	x	31	x	x
Nc1c(Cl)ncnc1N/N=C/c1ccc(O)cc1	26*	x	16%	47*	47%	-2%
COc1ccc2c(c1)S/C(=C\C(=O)c1ccncc1)N2C	47*	8%	-19%	110*	38%	-18%
O=C(NC(c1ccccc1)c1ccc2ccccc2n1)C1CCN(CCOc2ccc(Cl)cc2)CC1 (configuration not stated)	x	x	x	x	32µM*	x
CC(=O)Nc1ccc(C(=O)OCCCOC(=O)c2ccc(NC(C)=O)cc2)cc1	-2	x	0%	-2	-21%	x
Cc1ccc(C(=O)Nc2nnc(NC(=S)Nc3ccccc3)s2)cc1	3	4%	u	19	20%	u
Cc1nc(Sc2nnnn2C)c2c3c(sc2n1)CCC3	-1	u	4%	-18	u	u
CCOC(=O)c1c(C)n(-c2ccc(C)cc2)c2c(C(C(C)=O)C(=O)O)c(Br)c(O)c(O)c12 (configuration not stated)	13	u	11µM*	-16	0%	-29%
O=C(Oc1ccc2ccccc2c1)c1ccccc1	22*	11%	27%	94	54%	28%
Cc1ccsc1CN(C)C(=O)CCc1nnc(COc2ccccc2)o1	35*	28%	1%	56*	73%	-5%[46.1 µM]
O=C(O)c1ccc(-c2ccc(OS(=O)(=O)c3ccccc3F)cc2)cc1	19*	x	40%	65*	62%	u
Cc1nc(C)c(C(=O)Nc2ccccc2)s1	8	15%	7%	35	12%	23%[46.1 µM]
Oc1ccc(/C=N/Nc2nccnc2Cl)cc1	21*	u	16%	75	-8%	u
Cc1nn(Cc2ccccc2)c(C)c1/C=N/NC(=O)CNc1cccc(C(F)(F)F)c1	8	x	u	-6	-25%	x
Cc1onc(-c2ccccc2Cl)c1C(=O)NC(=S)Nc1ccccc1C(N)=O	-2	4%	11%	-9	1%	-5%
O=C(Nc1ccon1)c1ccc(Br)o1	0	-2%	1%	-7	26%	-7%
COc1ccc(N/N=C(\C#N)C(N)=O)cc1	13*	-24%	5%	43	24%	0%[46.1 µM]
O=C(CCc1nc2ccccc2s1)Nc1ccccc1	11*	0%	19%	22	9%	-1%
CSc1ccc(CCNC(=O)c2cc(-c3ccccc3)c(N3CCOCC3)s2)cc1	-6	u	u	-4	-11%	u
Cc1nc2ccc(-c3nc4cc(N)ccc4o3)cc2[nH]1	21*	u	10µM*	27*	0%	u
O=C(NCC1CCCN(C(=O)c2cccnc2)C1)c1ccc(-c2ccccc2)cc1 (configuration not stated)	7	u	u	4	-21%	0%[46.1 µM]
SMILES	CHX counter	Lassa entry inh	HCV inh	Shiga inhibitor	FMDV inh	Marburg entry inh
Cc1ccccc1OC(C)C(=O)Nc1ccc2c(c1)OCO2 (configuration not stated)	15	x	1%	-19	-10%	x
C/C(=N\Nc1nnc2c3ccccc3n(C)c2n1)c1ccc(C)o1	13	u	-28%	29	16%	-39%
O=C(O)c1c(NC(=O)N(CCO)Cc2ccccc2)sc2c1CCCC2	0	x	-9%	-5	-3%	x
O=C(NCc1cccs1)C(=O)NCC(c1ccco1)N1CCN(c2ccccc2F)CC1 (configuration not stated)	8	x	11µM*	-8	-15%	x
C/[N+]([O-])=C\CC(=O)c1ccc(-c2ccccc2)cc1	24*	1%	-13%	20	14%	16%[46.1 µM]
COc1ccc(-c2nn(-c3ccccc3)cc2C(=O)NCC(c2cccs2)N2CCOCC2)cc1 (configuration not stated)	x	-16%	u	x	-7%	u
O=C(NCC(c1cccs1)N1CCOCC1)c1cn(-c2ccccc2)nc1-c1ccccc1 (configuration not stated)	x	0%	u	x	28%	13µM*
